In assay [1] the target is Estrogen receptor (Homo sapiens) (UniProt P03372). Kind of assay: qHTS assay for small molecule antagonists of estrogen receptor alpha signaling (AID 588513; active = well fitted curve in the direction sought with a large enough effect in the signal ratio, with a control signal flat, not every such curve was filed as active; the % refers to the signal ratio; also: % is scaled to controls: 0 for no effect and ±100 for the full control effect). The method, boiled down: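 Fluorescence from CCF4 substrate after 2 h at room temperature gave reporter activity; cells had been exposed to compound and 0.5nM 17-beta-estradiol for 18 h at 37 C. Hill-equation fitting yielded IC50 and maximal response.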
In general terms: qHTS replaces the single test concentration by a dilution series.

Assay [2] shares this target. Kind of assay: qHTS assay for small molecule agonists of estrogen receptor alpha signaling (AID 588514).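 Also: 0% = vehicle only and 100% = reference agonist; nearly all actives have a fitted effect of over 70% in size.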 The method, boiled down: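 ER-alpha-UAS-bla GripTite HEK 293 cells in medium with 2% charcoal/dextran-treated FBS were treated with compound titrations at 37 C for 18 hrs; beta-lactamase reporter read by CCF4 fluorescence after 2 hrs at RT.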
The target in assay [3] is Glucocorticoid receptor (Homo sapiens) (UniProt P04150). Kind of assay: qHTS assay for small molecule antagonists of glucocorticoid receptor signaling (AID 588533; active = well fitted inhibition curve with a large enough effect in the signal ratio, with a control signal flat, not every such curve was filed as active; the % refers to the signal ratio; also: % is scaled to controls: 0 for no effect and ±100 for the full control effect). A digest of the protocol: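 Antagonist-mode qHTS: compound titrations added to GRE-bla HeLa cells, then dexamethasone 2 nM final; 18 h, 37 C. CCF4 FRET fluorescence normalized to dexamethasone and DMSO; IC50 from Hill fit.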

Assay [4] addresses Peroxisome proliferator-activated receptor delta (Homo sapiens) (UniProt Q03181). Kind of assay: qHTS assay for small molecule agonists of peroxisome proliferator-activated receptor delta signaling (AID 588534).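 Also: 0% = DMSO basal wells and 100% = positive control agonist at 10 µM.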 The method, boiled down:
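Cell-based beta-lactamase reporter assay run in agonist mode: cells seeded and incubated 5 hrs at 37 C, compounds added and incubated 18 hrs at 37 C. CCF4 dye fluorescence read after 2 hrs at RT; EC50 and efficacy from Hill fits.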

For assay [5], the target named is Peroxisome proliferator-activated receptor gamma (Homo sapiens) (UniProt P37231). Kind of assay: qHTS assay for small molecule agonists of peroxisome proliferator-activated receptor gamma signaling (AID 588536; active = well fitted curve in the direction sought with a large enough effect in the signal ratio, with a control signal flat, not every such curve was filed as active; the % refers to the signal ratio;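 also: 0% = DMSO basal wells and 100% = rosiglitazone at 2 µM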). A digest of the protocol: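 Test agents, titrated, stimulated HEK293 UAS-bla cells overnight (16 h, 37 C). Substrate CCF4 was then added for two hours at room temperature before fluorescence reading.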

Assay [6] shares this target. Kind of assay: qHTS assay for small molecule antagonists of peroxisome proliferator-activated receptor gamma signaling (AID 588537; active = well fitted inhibition curve with a large enough effect in the signal ratio, with a control signal flat, not every such curve was filed as active; the % refers to the signal ratio;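 also: reporter cells co-stimulated with 50 nM rosiglitazone agonist during compound treatment; % of control where 0% means no effect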). The method, boiled down:
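Step one: plate 3000 HEK293 UAS-bla cells per well in medium with 1% stripped serum and hold 6-6.5 h at 37 C. Step two: add compound and 50 nM agonist for 16 h. Step three: CCF4 loading, fluorescence read.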

Assay [7] deals with Vitamin D3 receptor (Homo sapiens) (UniProt P11473). Kind of assay: qHTS assay for small molecule antagonists of vitamin D receptor signaling (AID 588541).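 Also: receptor activated by calcitriol during compound treatment; series mostly up to about 77 µM; % is scaled to controls: 0 for no effect and ±100 for the full control effect.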 The method, boiled down:
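VDR-UAS-bla HEK293T cells in 2% charcoal-stripped FBS were stimulated with 1-alpha,25-dihydroxyvitamin D3 (3 nM final) plus compound for 16 h at 37 C. The beta-lactamase CCF4 readout was normalized to 50 nM agonist and DMSO, and Hill fits gave IC50.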

Assay [8] is described as follows: qHTS assay for small molecule agonists of retinoid X receptor alpha signaling (AID 588544).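 As to activation: 0% = DMSO basal wells and 100% = reference agonist.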 To be noted: HEK293T RXRa-UAS-bla, beta-lactamase reporter, 18 h; 530 nm emission.
For assay [9], the target named is Retinoic acid receptor RXR-alpha (Homo sapiens) (UniProt P19793). The description is as above.
Assay [10] deals with Thyroid hormone receptor beta (Homo sapiens) (UniProt P10828). Kind of assay: qHTS assay for small molecule agonists of thyroid hormone receptor beta signaling (AID 588545). The method, boiled down: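 Cells (2500/well) were seeded, incubated 4 hrs at 37 C, dosed with a compound series, incubated 18 hrs, loaded with CCF4 dye for 2 hrs at RT, then read for fluorescence. Data were scaled between DMSO (0%) and 10 nM T3 (100%).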

Assay [11] is described as follows: qHTS assay for small molecule antagonists of retinoid X receptor alpha signaling (AID 588546; active = well fitted inhibition curve with a large enough effect in the signal ratio, with a control signal flat, not every such curve was filed as active; the % refers to the signal ratio;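 also: cells stimulated with 9-cis-retinoic acid as agonist; % is scaled to controls: 0 for no effect and ±100 for the full control effect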). The following applies: HEK293T RXRa-UAS-bla, beta-lactamase ratio, antagonist mode; measured here: W530 green channel, cytotoxicity proxy. A digest of the protocol: (§1)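 Beta-lactamase reporter inhibition, read as CCF4 fluorescence ratio (ex 405, em 460/530 nm) after 2 h at RT. HEK293T UAS-bla cells, 2500/well, were stimulated with 9-cis-RA at 500 or 100 nM final alongside test compound for 18 h at 37 C.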

The target of assay [12] is Retinoic acid receptor RXR-alpha (Homo sapiens) (UniProt P19793). The assay is described as above. The following applies: HEK293T RXRa-UAS-bla, beta-lactamase ratio, antagonist mode. A digest of the protocol:
as §1

For assay [13], the target named is Thyroid hormone receptor beta (Homo sapiens) (UniProt P10828). Kind of assay: qHTS assay for small molecule antagonists of thyroid hormone receptor beta signaling (AID 588547; active = well fitted inhibition curve with a large enough effect in the signal ratio, with a control signal flat, not every such curve was filed as active; the % refers to the signal ratio). To be noted: TR-UAS-bla HEK293, beta-lactamase ratio, antagonist mode, 18 h. A digest of the protocol:
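TR-UAS-bla GripTite HEK293 cells in 2% charcoal/dextran FBS medium; compounds 0.59 nM to 92 uM with T3 at 0.4nM final, 18 h at 37 C. Beta-lactamase read by CCF4 fluorescence (460/530 nm); Hill fits gave IC50 and efficacy.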

Assay [14] in a line: qHTS assay for small molecule activators of the p53 signaling pathway (AID 651743; active = well fitted activation curve with a large enough effect in the signal ratio, not every such curve was filed as active; the % refers to the signal ratio; also: series mostly up to about 92 µM; % of control where 0% means no effect). To be noted: HCT-116 p53RE-bla, beta-lactamase FRET ratio, 16 h; activation: stronger effect = higher value. A digest of the protocol:
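HCT-116 p53RE-bla, 4,000 cells/well; 5 h settle; cpd/DMSO 16 h, 37 C; LiveBLAzer B/G 2 h RT; fluorescence intensity.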

Assay [15] in a line: qHTS assay for environmental chemicals that activate the Aryl hydrocarbon Receptor (AhR) signaling pathway (AID 651777; active = well fitted curve in the direction sought with a large enough effect; an effect the other way counts as inactive or inconclusive; also: % of control where 0% means no effect; nearly all actives have a fitted effect of over 15% in size). To be noted: 1A2-DRE human hepatoma cells, luciferase, 24 h; activation: stronger effect = higher value. A digest of the protocol:
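Following a 24 hr incubation with test chemicals at 37 C and 5% CO2, 1A2-DRE human hepatoma cells received One-Glo reagent; after 30 min at room temperature, luciferase output reflected CYP1A2 induction via AhR.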

The target of assay [16] is Peroxisome proliferator-activated receptor alpha (Homo sapiens) (UniProt Q07869). Kind of assay: qHTS assay for small molecule agonists of the peroxisome proliferator-activated receptor alpha (PPARalpha) signaling pathway (AID 651778; active = well fitted curve in the direction sought with a large enough effect; an effect the other way counts as inactive or inconclusive; also: % of control where 0% means no effect). The following applies: PathHunter PPARalpha complementation, chemiluminescence, 6 h; max response: stronger effect = higher value. A digest of the protocol:
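Enzyme-fragment complementation assay in which ligand-bound PPARalpha translocates and forms an active enzyme that generates chemiluminescence. Cells were plated overnight, exposed to compound for 6 hr at 37 C, and then given detection reagent for 60 min at room temperature.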

A short description of assay [17]: qHTS assay for small molecule agonists of the antioxidant response element (ARE) signaling pathway measured by Nrf2-dependant transcriptional activity (AID 720636; active = well fitted curve in the direction sought with a large enough effect in the repeat runs; an effect the other way counts as inactive or inconclusive;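 also: HepG2 cells with an ARE-driven luciferase reporter; % of control where 0% means no effect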). A digest of the protocol:
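ONE-Glo luminescence, read 30 min after reagent addition at room temperature, reflected ARE reporter activity in HepG2 cells that had been incubated with compound for 16 hr at 37 C in 1% dialyzed FBS.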

Assay [18] is described as follows: qHTS assay for small molecule agonists of the antioxidant response element (ARE) signaling pathway measured by Nrf2-dependant transcriptional activity - cell viability counter screen (AID 720653; active = well fitted curve in the direction sought with a large enough effect in the repeat runs; an effect the other way counts as inactive or inconclusive; also: % is scaled to controls: 0 for no effect and ±100 for the full control effect). To be noted: ARE-bla HepG2 viability, CellTiter-Glo ATP luminescence, 16 h; max response: stronger effect = lower value. The method, boiled down: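 ARE-bla HepG2 cells treated with compounds for 16 h at 37C; this counter screen measures viability as intracellular ATP by CellTiter-Glo luminescence after 30 min at room temperature.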

Assay [19] is described as follows: qHTS assay for cell viability of HEK293 cells (AID 743288; active = well fitted curve in the direction sought with a large enough effect; an effect the other way counts as inactive or inconclusive; also: % is scaled to controls: 0 for no effect and ±100 for the full control effect; nearly all actives have a fitted effect of over 50% in size). The following applies: ATP luminescence (CellTiter-Glo), 18 h; max response: stronger effect = lower value. The method, boiled down: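 HEK293 parental, 2,000 cells/well; ≥5 h pre-incubation 37 C; pintool compound addition; 18 h, 37 C; CellTiter-Glo 30 min RT; luminescence read.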
A short description of assay [20]: qHTS assay for cell viability of the p53RE-bla HCT-116 cell line (AID 743292; active = well fitted curve in the direction sought with a large enough effect; an effect the other way counts as inactive or inconclusive; also: % is scaled to controls: 0 for no effect and ±100 for the full control effect; nearly all actives have a fitted effect of over 55% in size). A digest of the protocol:
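After plating at 4,000 cells per well and a 5 h rest at 37 C, HCT-116 cells carrying p53RE-bla received test chemicals in DMSO. Sixteen hours later at 37 C, CellTiter-Glo was added and luminescence recorded following 30 min at room temperature.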

Inconclusive results are not listed. Calls of active or inactive are those of the source. Unless noted, calls follow the shape of the full dose curve.

Chain of Retinoic acid receptor RXR-alpha (Homo sapiens) (P19793 whole entry, looked up): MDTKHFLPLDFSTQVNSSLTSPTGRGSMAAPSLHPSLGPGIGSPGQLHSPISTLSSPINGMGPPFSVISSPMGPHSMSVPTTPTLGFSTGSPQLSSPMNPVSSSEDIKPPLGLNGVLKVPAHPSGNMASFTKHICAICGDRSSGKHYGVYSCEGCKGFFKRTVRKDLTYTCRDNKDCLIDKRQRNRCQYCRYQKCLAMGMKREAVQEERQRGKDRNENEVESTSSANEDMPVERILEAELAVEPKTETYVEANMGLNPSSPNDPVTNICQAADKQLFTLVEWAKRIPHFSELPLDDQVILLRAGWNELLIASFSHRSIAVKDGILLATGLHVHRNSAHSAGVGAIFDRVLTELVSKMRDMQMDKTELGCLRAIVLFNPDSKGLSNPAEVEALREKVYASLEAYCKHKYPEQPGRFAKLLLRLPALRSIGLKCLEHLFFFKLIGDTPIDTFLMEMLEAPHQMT
Chain of Glucocorticoid receptor (Homo sapiens) (P04150 whole entry, looked up): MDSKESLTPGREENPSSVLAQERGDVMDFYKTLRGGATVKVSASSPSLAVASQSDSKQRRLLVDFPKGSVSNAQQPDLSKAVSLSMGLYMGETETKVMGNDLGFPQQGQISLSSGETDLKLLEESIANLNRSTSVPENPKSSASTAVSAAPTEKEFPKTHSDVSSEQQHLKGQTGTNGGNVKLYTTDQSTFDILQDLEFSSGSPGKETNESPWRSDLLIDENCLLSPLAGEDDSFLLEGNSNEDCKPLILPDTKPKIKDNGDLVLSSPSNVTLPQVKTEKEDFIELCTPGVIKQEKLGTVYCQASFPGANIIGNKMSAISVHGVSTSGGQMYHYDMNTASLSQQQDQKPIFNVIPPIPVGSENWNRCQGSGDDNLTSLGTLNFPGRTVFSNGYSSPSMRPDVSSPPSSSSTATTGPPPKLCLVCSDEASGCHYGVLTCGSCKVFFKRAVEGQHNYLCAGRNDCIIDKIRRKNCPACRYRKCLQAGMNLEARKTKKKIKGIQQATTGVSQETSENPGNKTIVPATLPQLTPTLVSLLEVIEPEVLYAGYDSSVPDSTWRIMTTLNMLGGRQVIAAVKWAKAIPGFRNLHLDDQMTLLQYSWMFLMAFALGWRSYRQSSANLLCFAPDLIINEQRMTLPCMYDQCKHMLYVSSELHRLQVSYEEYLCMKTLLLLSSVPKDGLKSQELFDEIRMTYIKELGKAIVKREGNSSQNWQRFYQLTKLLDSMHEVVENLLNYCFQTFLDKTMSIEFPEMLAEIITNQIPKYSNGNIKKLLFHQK
Chain of Estrogen receptor (Homo sapiens) (P03372 whole entry, looked up): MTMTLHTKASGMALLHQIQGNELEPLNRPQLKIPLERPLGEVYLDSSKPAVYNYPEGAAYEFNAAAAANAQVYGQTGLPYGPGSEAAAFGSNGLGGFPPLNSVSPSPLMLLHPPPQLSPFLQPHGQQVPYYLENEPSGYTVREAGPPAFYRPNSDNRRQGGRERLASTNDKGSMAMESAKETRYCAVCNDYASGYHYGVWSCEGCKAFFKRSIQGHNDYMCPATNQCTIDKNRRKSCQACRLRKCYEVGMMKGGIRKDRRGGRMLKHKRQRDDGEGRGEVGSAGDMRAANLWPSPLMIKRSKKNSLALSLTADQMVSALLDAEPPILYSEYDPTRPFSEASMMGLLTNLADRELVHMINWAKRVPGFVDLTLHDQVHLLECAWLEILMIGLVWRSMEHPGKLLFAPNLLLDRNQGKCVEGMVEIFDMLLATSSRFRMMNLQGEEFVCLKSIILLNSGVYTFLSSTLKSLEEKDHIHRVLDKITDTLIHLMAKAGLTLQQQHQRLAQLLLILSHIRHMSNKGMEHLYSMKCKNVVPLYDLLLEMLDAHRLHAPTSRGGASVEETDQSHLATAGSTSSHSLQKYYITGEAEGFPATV
Chain of Peroxisome proliferator-activated receptor gamma (Homo sapiens) (P37231 whole entry, looked up): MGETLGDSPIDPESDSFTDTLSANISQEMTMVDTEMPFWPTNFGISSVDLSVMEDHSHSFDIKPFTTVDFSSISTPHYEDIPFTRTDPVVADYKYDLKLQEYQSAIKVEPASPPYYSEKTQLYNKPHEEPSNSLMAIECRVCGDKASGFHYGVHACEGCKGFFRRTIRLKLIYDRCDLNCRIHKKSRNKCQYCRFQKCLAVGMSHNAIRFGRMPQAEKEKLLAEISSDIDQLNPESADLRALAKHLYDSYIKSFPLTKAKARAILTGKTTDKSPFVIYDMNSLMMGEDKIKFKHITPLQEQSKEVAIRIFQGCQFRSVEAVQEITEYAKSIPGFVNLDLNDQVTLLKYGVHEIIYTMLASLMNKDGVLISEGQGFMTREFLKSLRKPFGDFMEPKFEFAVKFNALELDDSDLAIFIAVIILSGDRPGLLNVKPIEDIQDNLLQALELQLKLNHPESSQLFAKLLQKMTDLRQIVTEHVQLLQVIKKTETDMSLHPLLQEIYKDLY
Chain of Vitamin D3 receptor (Homo sapiens) (P11473 whole entry, looked up): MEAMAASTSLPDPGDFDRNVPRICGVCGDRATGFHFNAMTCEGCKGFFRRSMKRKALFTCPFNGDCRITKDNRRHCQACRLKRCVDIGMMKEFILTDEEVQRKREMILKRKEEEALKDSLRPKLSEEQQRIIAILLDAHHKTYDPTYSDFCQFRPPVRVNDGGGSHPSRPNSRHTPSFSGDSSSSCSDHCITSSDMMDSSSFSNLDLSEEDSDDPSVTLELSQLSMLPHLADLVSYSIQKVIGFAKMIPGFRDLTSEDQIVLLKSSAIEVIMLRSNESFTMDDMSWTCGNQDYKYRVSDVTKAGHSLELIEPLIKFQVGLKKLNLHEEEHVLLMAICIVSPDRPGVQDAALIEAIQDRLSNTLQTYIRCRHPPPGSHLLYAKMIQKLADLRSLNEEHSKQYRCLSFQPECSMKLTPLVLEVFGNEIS
Chain of Peroxisome proliferator-activated receptor alpha (Homo sapiens) (Q07869 whole entry, looked up, the tested form may be a part): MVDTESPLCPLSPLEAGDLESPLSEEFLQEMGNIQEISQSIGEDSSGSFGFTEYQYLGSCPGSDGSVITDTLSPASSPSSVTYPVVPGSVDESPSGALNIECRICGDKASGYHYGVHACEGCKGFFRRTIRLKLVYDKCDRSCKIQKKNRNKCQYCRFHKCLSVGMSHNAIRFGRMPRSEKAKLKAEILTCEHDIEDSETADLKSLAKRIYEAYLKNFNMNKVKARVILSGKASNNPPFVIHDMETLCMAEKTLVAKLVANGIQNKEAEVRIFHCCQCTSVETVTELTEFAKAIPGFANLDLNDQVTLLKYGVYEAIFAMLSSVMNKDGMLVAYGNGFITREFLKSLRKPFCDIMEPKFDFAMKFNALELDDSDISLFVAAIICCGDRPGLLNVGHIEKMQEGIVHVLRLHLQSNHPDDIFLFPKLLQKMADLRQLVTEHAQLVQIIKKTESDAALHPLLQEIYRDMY
Chain of Thyroid hormone receptor beta (Homo sapiens) (P10828 whole entry, looked up): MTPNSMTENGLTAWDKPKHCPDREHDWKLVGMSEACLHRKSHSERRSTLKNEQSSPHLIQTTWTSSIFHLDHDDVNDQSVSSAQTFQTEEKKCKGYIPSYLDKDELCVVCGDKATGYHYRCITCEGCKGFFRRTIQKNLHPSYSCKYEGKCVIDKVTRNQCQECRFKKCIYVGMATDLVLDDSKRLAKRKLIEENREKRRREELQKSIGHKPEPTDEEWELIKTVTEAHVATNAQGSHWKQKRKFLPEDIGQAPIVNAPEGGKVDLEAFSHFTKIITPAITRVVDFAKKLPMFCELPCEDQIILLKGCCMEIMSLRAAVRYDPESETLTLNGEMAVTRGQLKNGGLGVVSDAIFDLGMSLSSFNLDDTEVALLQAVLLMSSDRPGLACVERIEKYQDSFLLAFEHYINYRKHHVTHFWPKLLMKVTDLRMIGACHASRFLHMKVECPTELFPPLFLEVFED
Chain of Peroxisome proliferator-activated receptor delta (Homo sapiens) (Q03181 whole entry, looked up): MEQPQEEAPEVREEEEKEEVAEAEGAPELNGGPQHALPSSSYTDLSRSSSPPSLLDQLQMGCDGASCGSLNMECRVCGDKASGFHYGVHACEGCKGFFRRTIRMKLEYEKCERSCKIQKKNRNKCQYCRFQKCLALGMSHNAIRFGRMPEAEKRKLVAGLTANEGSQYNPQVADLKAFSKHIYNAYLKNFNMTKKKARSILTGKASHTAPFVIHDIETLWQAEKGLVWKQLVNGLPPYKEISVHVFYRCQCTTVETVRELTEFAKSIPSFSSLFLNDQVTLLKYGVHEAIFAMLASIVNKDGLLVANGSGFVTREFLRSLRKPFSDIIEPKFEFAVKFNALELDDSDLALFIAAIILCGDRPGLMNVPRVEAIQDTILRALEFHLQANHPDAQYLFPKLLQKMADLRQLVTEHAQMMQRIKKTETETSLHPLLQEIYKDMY

Consider `CCOP(=S)(S)OCC`, for which the Potency entry in assay [1], in assay [2], in assay [3], in assay [5], in [6] and in assay [7] was “inactive” each time. Also, the Potency result in assay [9], in [10], in [17] and in [20] was “inactive” throughout. Further, the result in assay [4] was inactive. The max response in assay [8] was -7.79%; in [11], -11.3%; in [12], -16.6% (inactive); in assay [16], -2.08% (inactive); in [18], 2.15% (inactive); in assay [19], -0.594% (inactive). Moreover, the activity change % (negative = inhibition) in assay [13] was 8.37% (inactive). Moreover, the activation is -1.75% (inactive) in assay [14] and 0.356% (inactive) in [15].

As for `C/C=C(\C)C(=O)O[C@H]1C[C@@H](OC(C)=O)[C@@]2(C(=O)OC)CO[C@H]3[C@@H](O)[C@@](C)([C@]45O[C@@]4(C)[C@H]4C[C@@H]5O[C@@H]5OC=C[C@@]54O)[C@H]4[C@]1(CO[C@]4(O)C(=O)OC)[C@@H]32`, the Potency entry in [1], in [2], in assay [5], in [6], in assay [7] and in assay [9] was “inactive” each time. In assay [10], the Potency result is “inactive”. Also, the compound was called inactive in [4]. In addition, the max response is -0.369% in [8]; -5.84% in [11]; -3.71% (inactive) in assay [16]; -22.9% (inactive) in [18]; -0.199% (inactive) in assay [19]. Moreover, the activity change % (negative = inhibition) in assay [13] is 7.18% (inactive). Besides, the activation is 6.01% (inactive) in assay [14] and -0.999% (inactive) in assay [15].

Take `CCOP(=O)(OCC)SCSC(C)(C)C`: the Potency result in [1], in assay [2], in assay [3], in [5], in assay [7] and in assay [9] was “inactive” throughout. Besides, the Potency result in assay [10] and in [17] was “inactive” each time. Moreover, the compound was called inactive in [4]. The max response in assay [8] is 4.09%; in assay [11], -15.4%; in [12], -1.69% (inactive); in assay [19], -8.78% (inactive). In addition, in assay [13], the activity change % (negative = inhibition) is -1.18% (inactive). In [15], the activation was -0.964% (inactive).

Turning to `O=[As](O)(O)O`, the Potency entry in assay [1], in [2], in assay [3], in assay [5], in assay [7] and in assay [9] was “inactive” each time. Besides, in assay [10], the Potency result is “inactive”. Further, the compound was called inactive in [4]. Moreover, the max response in assay [8] was -18.2%; in assay [11] it was -3.47%; in assay [12], -6.13% (inactive); in assay [16], 0.0106% (inactive); in [18] it was -8.77% (inactive). In addition, the activity change % (negative = inhibition) in assay [13] was -13.2% (inactive). Also, the activation in assay [15] is -0.386% (inactive).

On to `C/C(=N\C(N)=O)N(C)Cc1ccc(Cl)nc1`, for which the Potency result in assay [1], in assay [2], in [3], in assay [5], in assay [6] and in [7] was “inactive” each time. Besides, the Potency result in [9] and in assay [10] was “inactive” in each case. Also, the compound was called inactive in assay [4]. Moreover, the max response is -8.24% in assay [8]; -9.48% in [11]; -3.51% (inactive) in assay [12]; -1.45% (inactive) in [16]; -7.18% (inactive) in [18]; 0.858% (inactive) in assay [19]. For the same compound, the activity change % (negative = inhibition) in assay [13] was -10.7% (inactive). Besides, the activation in assay [14] was -4.92% (inactive); in assay [15] it was -0.747% (inactive).

The record behind these values is PubChem BioAssay (NCATS).
